Compound activity from PubChem BioAssay.
A selection: hits, their analogues and other compounds. The true share with any hit is near 10%.
JMJD2A Tudor – JMJD2A Tudor domain (human) inhibition; Potency, µM (doses to about 114 µM), for the others: at the top dose activity change, negative = inhibition, most hits filed as inhibitors; AlphaScreen JMJD2A-Tudor / H3K4me3 peptide binding; hit rate 4.4% among 390,000; further: potency means the concentration at half of the fitted maximal effect; on the % scale 0 is the no-effect control and ±100 the full control effect; nearly all actives have a fitted effect of over 50% in size
G9a block – inhibitors of human histone lysine methyltransferase G9a; Q96KQ7; G9a H3K9 monomethylation, AlphaScreen, 2 h; Potency, µM (top dose mostly 102 µM), for inactives: top-dose activity, negative = inhibition, usual class: inhibitors; hit rate 8.8% among 350,000; further: potency means the concentration at half of the fitted maximal effect; on the % scale 0 is the no-effect control and ±100 the full control effect; nearly all actives have a fitted effect of over 75% in size
Target sequence (Q96KQ7 913-1193 limits assumed): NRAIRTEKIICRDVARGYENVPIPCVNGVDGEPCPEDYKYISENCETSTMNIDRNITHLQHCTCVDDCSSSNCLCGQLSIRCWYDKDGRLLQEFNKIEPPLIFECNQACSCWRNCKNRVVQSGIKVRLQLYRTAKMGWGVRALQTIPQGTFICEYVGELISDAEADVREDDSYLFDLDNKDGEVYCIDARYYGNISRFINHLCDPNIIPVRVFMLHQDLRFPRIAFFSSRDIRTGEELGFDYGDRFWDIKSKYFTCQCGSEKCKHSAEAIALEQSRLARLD
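Enzyme 20 nM + cpd, 15 min RT; add b-H3K9 pep 500 nM / SAM 20 uM; 2 h RT; anti-H3K9me1 Ab 0.5 ug/mL + SA donor / anti-rabbit acceptor beads 20 ug/mL each, 10 min; AlphaScreen read.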
Six1-Eya2 blk – inhibitors of human Six1/Eya2 interaction; activity change, % (test concentration not listed); hit rate 0.56% among 360,000; AlphaScreen GST-Six1/His-Eya2 binding, biochemical; hits give low values; Q15475+O00167; in the data active means activity change below about -65%; inconclusive means mostly about -30% to -63%; further: on the % scale 0 is the no-effect control and ±100 the full control effect
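AlphaScreen with GST-Six1 and His-Eya2 (5X mix: 250 nM and 500 nM), glutathione donor and nickel acceptor beads; buffer 50 mM Tris pH 8.0, 300 mM NaCl, 1 mM TCEP; 1 h at 37 C in the dark.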
BAZ2B block – BAZ2B (human) inhibition. Q9UIF8. AlphaScreen BAZ2B-H3K14Ac peptide displacement. Potency, µM (series often up to 114 µM), for inactives: top-dose activity change, negative = inhibition, most hits filed as inhibitors. hit rate 4.4% among 360,000. AID 504333; further: potency means the concentration at half of the fitted maximal effect; on the % scale 0 is the no-effect control and ±100 the full control effect; nearly all actives have a fitted effect of over 60% in size
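Inhibition is scored as reduced AlphaScreen emission. The BAZ2B/b-H3(5-23)K14Ac complex (50 nM each) in PBS pH 7.4, 0.01% Tween-20 meets compound (up to 110 uM) for 30 min at RT before bead addition.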
CtBP-E1A blk – inhibitors of CtBP/E1A interaction. hit rate 0.49% among 340,000. activity change, % (test concentration not listed). AID 651724. AlphaScreen GST-E1A/His-CtBP binding, 1536-well; hits give low values; in the data active means activity change below about -65%; inconclusive means mostly about -30% to -63%; further: on the % scale 0 is the no-effect control and ±100 the full control effect
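GST-E1A and His-tagged CtBP (125 nM each as 5X stock) were preincubated with pin-transferred compound for 2 h at 37 °C in the dark, then glutathione donor and nickel acceptor beads were added for 1 h before AlphaScreen reading.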
HP1b binding inh – inhibitors of HP1-beta chromodomain binding to methylated histone tails | AlphaScreen HP1-beta / biotin-H3K9me3 peptide binding | hit rate 0.56% among 390,000 | Potency, µM (titrated, usually from 114 µM), for the others: at the top dose activity change, negative = inhibition, hits mostly inhibitors | P83916; further: potency means the concentration at half of the fitted maximal effect; nearly all actives have a fitted effect of over 70% in size
Target sequence (P83916 whole entry, looked up): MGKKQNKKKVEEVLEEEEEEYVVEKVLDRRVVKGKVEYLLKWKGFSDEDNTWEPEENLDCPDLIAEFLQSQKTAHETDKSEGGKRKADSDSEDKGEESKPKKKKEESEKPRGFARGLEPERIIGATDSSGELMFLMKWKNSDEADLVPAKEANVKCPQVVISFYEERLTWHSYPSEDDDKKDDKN
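Compound inhibition of the preformed complex between 50 nM HP1-beta and 50 nM biotinylated H3K9me3 peptide was read by AlphaScreen. Buffer was PBS pH 7.4 with 0.01% Tween-20. Incubations ran 30 min at room temperature, with 10 ug/mL donor/acceptor beads.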
* marks the source's active call; other numbers are inactive results; u = inconclusive; x = no result shown; [ ] = dose if it differs, or a comment. Unless noted, the call rests on the fitted dose curve; in most records, active means well fitted inhibition curve with a large enough effect; inconclusive means small, poorly fitted or top-dose-only effect; inactive means no such curve, though single readings can be large or run the other way.

SMILES | JMJD2A Tudor | G9a block | Six1-Eya2 blk | BAZ2B block | CtBP-E1A blk | HP1b binding inh
CCC(=O)Nc1ccc(-c2csc(C)n2)cc1 | 0.0% | -1.7% | 1.0 | 1.4% | 0.1 | 8.9%
C=Cc1ccc(CN2C(=O)N(c3cccc(Cl)c3)S(=O)(=O)c3ccccc32)cc1 | -16.0% | 13.2%[59 µM] | x | -3.3% | x | 7.2%
CCOc1ccc(NC(=O)Nc2ccon2)cc1 | -15.7% | x | 0.3 | -3.3% | 3.7 | 28.1%
COc1ccc(-c2cn3nc4c(nc3n2)CCCC4)cc1 | 18.5% | 79.4µM* | -20.6 | 6.7% | -16.6 | 78.3%
CCCn1nnnc1NCc1ccccc1Cl | -0.3% | 12.2% | -1.9 | 7.0% | x | 30.6%
CCOCCCn1c(=S)[nH]c2cc(C(=O)N3CCC(C(N)=O)(N4CCCCC4)CC3)ccc2c1=O | 22.4µM* | u | 11.0 | 1.5% | -21.6 | 46.5%
C=CCn1c(OCc2ccccc2)n[nH]c1=S | 3.16µM* | 8.91µM* | 9.4 | -17.0% | -8.0 | u
Oc1ccccc1CC=NC1CCCCC1 | -9.0% | x | -0.2 | x | 3.9 | 37.2%
CN(C)/C=C1/NC(=S)NC1=O | 8.91µM* | 35.5µM* | 24.8 | -8.1% | 0.0 | 89.1µM*
COc1ccccc1-c1nnc(NC(=O)c2ccc(S(=O)(=O)N3CCOCC3)cc2)o1 | 79.4µM* | 76.8%[12.7 µM] | -22.7 | 16.7% | -14.1 | 39.5%
N#Cc1ccc(CSc2nnc(Nc3ccccc3)s2)cc1 | -11.3% | 11.1%[59 µM] | 0.3 | 4.3% | -1.3 | 22.8%
CCOc1nc2ccccc2cc1/C=C/C(=O)O | 0.7% | 50.1µM* | -1.1 | -0.9% | 7.3 | 50.9%
COCCn1c(=S)[nH]c2cc(C(=O)NCC3CCCO3)ccc2c1=O (stereo unspecified) | 17.8µM* | u | 1.9 | u | 7.0 | 23.7%
CCN(CC)c1ccc(C(=S)N2CCN(c3ccccc3)CC2)cc1 | -16.8%[11.4 µM] | 11.2µM* | -15.1 | 10µM* | -9.5 | u
C/C(CC(=O)NC1CCCCC1)=N\NC(=O)c1ccccc1C | 7.0% | 39.8µM* | 16.3 | -13.1% | -8.3 | 30.3%
Nc1ccc(S(=O)(=O)N2CCCN(S(=O)(=O)c3ccc4c(c3)OCCO4)CC2)cc1 | 89.1µM* | x | x | x | x | x
CC(C)C[C@@H](C=O)NC(=O)[C@H](CC(C)C)NC(=O)[C@H](CC(C)C)NC(=O)OCc1ccccc1 | x | 8.91µM* | x | x | x | x
CCC(=O)Nc1cccc(C2=NOC3(C2)C[C@@H](C(N)=O)N(C(=O)COc2ccc(Cl)cc2)C3)c1 (stereo partly specified) | -13.3% | -8.1%[12.7 µM] | 3.5 | 0.7% | -0.2 | 22.3%
Cc1ccc(S(=O)(=O)N2CCN(C(=O)COc3ccc(C)nc3[N+](=O)[O-])CC2)c(C)c1 | -16.6% | -5.2% | -4.5 | x | 5.7 | -1.7%
CC(C)(C)OC(=O)NCC12C=CC(O1)C1C(=O)N(Cc3ccccc3)C(=O)C12 (stereo unspecified) | -7.8% | 10µM* | 2.3 | -0.4% | 11.6 | 34.7%
CCCCN(C(=O)CCCSc1nc2ccccc2[nH]1)c1c(N)n(Cc2ccccc2)c(=O)[nH]c1=O | -2.1% | 10µM* | 3.2 | -8.8% | 17.7 | 16.2%
Cc1nnc(SCC2=C(C(=O)O)N3C(=O)C(NC(=O)c4cccc(F)c4F)C3SC2)s1 (stereo unspecified) | -21.6% | u | -3.4 | u | -14.7 | 10.7%
NC(=S)c1ccc[n+]([C@@H]2O[C@@H](COP(=O)([O-])OP(=O)(O)OC[C@H]3O[C@@H](n4cnc5c(N)ncnc54)[C@H](OP(=O)(O)O)[C@@H]3O)C(O)C2O)c1 (stereo partly specified) | x | 7.94µM* | x | x | x | x
COc1cc(/C=C2\SC(=Nc3ccc(Cl)c(C(=O)O)c3)NC2=O)c(Br)c(Br)c1O | 79.4µM* | 31.6µM* | u | 44.7µM* | u | u
CC1CC2C3CCC4=CC(=O)C=C[C@@]4(C)[C@]3(F)C(O)C[C@]2(C)[C@]1(O)C(=O)CO (stereo partly specified) | x | -2.1%[2.33 µM] | x | x | x | x
Cc1ccccc1NC(=O)Cn1nc(-c2ccc(F)cc2)c2cnc3ccccc3c21 | -19.3% | -0.4%[59 µM] | x | -11.3% | x | 24.9%
